# Data taken from PubChem BioAssay (Tox21).
# Results filed as inconclusive are left out. Values without a mark were called inactive. The call rests on the fitted dose curve; in most records, active means well fitted cell-killing curve with a large enough effect in the repeat runs; inconclusive means weak or mixed curves; inactive means flat fitted curve, though single readings scatter.
# Test: qHTS RealTime-Glo MT Cell Viability Assay in HepG2 cells - 16 hour (AID 1224885); further: nearly all actives have a fitted effect of over 50% in size
# Settings: RealTime-Glo luminescence; series mostly up to 76.8 µM; activity change, negative = cytotoxic: at the top concentration
# Excerpt: U.S. Tox21 Program National Center for Advancing Translational Sciences [NCATS] NIH Chemical Genomics Center [NCGC] U.S. Environmental Protection Agency [EPA] National Institutes of Environmental Health Sciences [NIEHS] National Toxicology Program [NTP] U.S. Food and Drug Administration [FDA] Tox21 Assay Overview: Measure of cell viability is critical in the cell-base assay. Analysis of cell viability is necessary for the characterization of cell responses to cytotoxic drugs and environmental stress. A RealTime-Glo MT Cell Viability Assay to monitor cell viability in real time of continues cell culture during 40 hours of compound treatment was used to screen Tox21 10K library compounds in HepG2 cells. The RealTime-Glo MT Cell Viability Assay is a nonlytic, homogeneous, bioluminescent method to measure cell viability in real time using a simple, plate-based method. The assay involves adding NanoLuc luciferase and a cell-permeant prosubstrate to cells in culture. Viable cells reduce the proprietary prosubstrate to generate a substrate for NanoLuc luciferase. This substrate diffuses from cells into the surrounding culture medium, where it is rapidly used by the NanoLuc Enzyme to produce a luminescent signal. The signal correlates with the number of viable cells, making the assay well suited for cytotoxicity studies.
# Tox21 Assay Protocol Summary: The mixture of HepG2 cell suspension and reagents were dispensed at 600cells/6 ul/well in 1536-well tissue culture treated black solid bottom plates using a Multidrop dispenser. After the assay plates were incubated at a 37 C/5% CO2 incubator for 5 hours, 23 nL of compounds dissolved in DMSO, positive and negative controls was transferred to the assay plate by a pintool work station. The plates were incubated at 37 C for 40 hours. The luminescence intensity were measured at 0h, 8h, 16h, 24h, 32h and 40h time points using ViewLux plate reader during compound treatment.
# On the % scale 0 is the no-effect control and ±100 the full control effect.
row,Compound,"activity change, negative = cytotoxic"
1,COC1=CC(=O)O[C@@H](/C=C/c2ccccc2)C1,-1.04%
2,C[C@]12C=CC(=O)C=C1CC[C@@H]1[C@@H]2CC[C@@]2(C)[C@H]1CC[C@]2(C)O,0.286% [at 35.3 µM]
3,CCC(=O)c1ccc(Cl)cc1,-0.792%
4,CCSC(=O)Cl,-0.309%
5,CC1=C2[C@H]3OC(=O)[C@@H](C)[C@@H]3CC[C@@]2(C)C=CC1=O,4.56% [at 35.3 µM]
6,COC(=O)c1ccccc1CS(=O)(=O)NC(=O)Nc1nc(OC)cc(OC)n1,0.674%
7,CCC(C)C(C)(COC(N)=O)COC(N)=O (stereo not given),2.96% [at 35.3 µM]
8,CC[C@@H](CO)NC(=O)[C@@H]1C=C2c3cccc4c3c(cn4C)C[C@H]2N(C)C1,3.73% [at 35.3 µM]
9,BrCc1ccc(Br)cc1,3.55%
10,O=C1CCCCC1Cl (stereo not given),1.69%
11,Brc1c(Br)c(Br)c(Br)c(Br)c1Br,-8.35% [at 6.97 µM]
12,CN(C)C1CCCCC1,0.368%
13,CC[C@H](N)c1ccccc1,-0.207%
14,CCCCOC(C)=O,-0.122%
15,[P]#[In],3.24%
16,CCCCCCCC(=O)Cl,2.15%
17,CC(C)(C)C(=O)C(Cl)Cl,-0.645%
18,S=C=S,1.45%
19,COc1ccc(C=O)cc1O,-8.15%
20,CCN(CCO)CCO,3.26%

row,Compound,"activity change, negative = cytotoxic"
1,CN(C)C(=O)Oc1cc(OC(=O)N(C)C)cc(C(O)CNC(C)(C)C)c1 (stereo not given),0.644% [at 35.3 µM]
2,O=C(O)C(Cl)Br (stereo not given),0.258%
3,C[C@H]1CCCC(=O)CCC/C=C/c2cc(O)cc(O)c2C(=O)O1,-19.2% [at 35.3 µM]
4,CC1NCCOC1c1ccccc1 (stereo not given),7.59% [at 35.3 µM]
5,O=c1[nH]c2ccccc2o1,1.84%
6,COP(=O)(OC)O/C(C)=C/C(=O)N(C)C,2.16%
7,COP(=O)(O)OC,0.52%
8,COC(=O)c1ccc(CBr)cc1,-0.396%
9,Clc1ccc(C(Cl)(Cl)Cl)cn1,-4.6%
10,Cl/C=C/CCl,-0.317%
11,CC(C)(C)C(=O)Cl,-1.07%
12,CC[C@@H](CO)NC(=O)[C@@H]1C=C2c3cccc4[nH]cc(c34)C[C@H]2N(C)C1,-0.716% [at 35.3 µM]
13,O=P(O)(O)c1ccccc1,-0.989%
14,COc1ccc(CN2CCNCC2)c(OC)c1OC,1.1% [at 35.3 µM]
15,C=C(Cl)CCl,3.68%
16,CCc1cc(OC)c(C[C@H](C)N)cc1OC,-3.83%
17,COc1cccc(C=O)c1,-2.01%
18,C/C=C/CC#N,-0.796%
19,CCCCCCC1CCOC1=O (stereo not given),1.9%
20,NC(=O)CS(=O)C(c1ccccc1)c1ccccc1 (stereo not given),1.54% [at 35.3 µM]
